The source of these data is publication PMC11006913.

Test in all cases: PBM; 200 nM protein, PBS
Conditions in all cases: dsDNA, one strand shown

The target in assay [1] is T1, SIX6 (Homo sapiens, UniProt O95475 114-200, L167I).
T1 sequence: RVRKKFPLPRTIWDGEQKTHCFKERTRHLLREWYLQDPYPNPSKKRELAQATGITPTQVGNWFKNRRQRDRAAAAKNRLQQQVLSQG

In assay [2] the target is T2, SIX6 (Homo sapiens, UniProt O95475 114-200, L143V).
T2 sequence: T1 sequence with L30V, I54L

Assay [3] has as its target T3, SIX6 (Homo sapiens, UniProt O95475 114-200, H141N).
T3 sequence: T1 sequence with H28N, I54L

In assay [4] the target is T4, SIX6 (Homo sapiens, UniProt O95475 114-200, T165P).
T4 sequence: T1 sequence with T52P, I54L

For assay [5], the target named is T5, SIX6 (Homo sapiens, UniProt O95475 114-200, L167M).
T5 sequence: T1 sequence with I54M

For assay [6], the target named is T6, SIX6 (Homo sapiens, UniProt O95475 114-200, L143M).
T6 sequence: T1 sequence with L30M, I54L

The target in assay [7] is T7, SIX6 (Homo sapiens, UniProt O95475 114-200, L143I).
T7 sequence: T1 sequence with L30I, I54L

The target of assay [8] is T8, SIX6 (Homo sapiens, UniProt O95475 114-200, T165G).
T8 sequence: T1 sequence with T52G, I54L

The target of assay [9] is T9, SIX6 (Homo sapiens, UniProt O95475 114-200, T139Q).
T9 sequence: T1 sequence with T26Q, I54L

Assay [10] concerns the target T10, SIX6 (Homo sapiens, UniProt O95475 114-200, T165A).
T10 sequence: T1 sequence with T52A, I54L

In assay [11] the target is T11, SIX6 (Homo sapiens, UniProt O95475 114-200, L167V).
T11 sequence: T1 sequence with I54V

Assay [12] addresses T12, SIX6 (Homo sapiens, UniProt O95475 114-200).
T12 sequence: T1 sequence with I54L

Assay [13] has as its target T13, SIX6 (Homo sapiens, UniProt O95475 114-200, T165I).
T13 sequence: T1 sequence with T52I, I54L

Residue numbers refer to the chain shown, from its start.

Regarding CCGGGGCC, the binding signal with SIX6 [1] is 9.14 upbm affinity estimate (log intensity, higher = more binding, comparable within an allelic series); in the assay with SIX6 [2] it was 8.96 upbm affinity estimate (log intensity, higher = more binding, comparable within an allelic series); with SIX6 [3], 9.12 upbm affinity estimate (log intensity, higher = more binding, comparable within an allelic series); in the assay with SIX6 [4], 8.97 upbm affinity estimate (log intensity, higher = more binding, comparable within an allelic series); in the assay with SIX6 [5] it was 9.04 upbm affinity estimate (log intensity, higher = more binding, comparable within an allelic series); with SIX6 [6], 9.04 upbm affinity estimate (log intensity, higher = more binding, comparable within an allelic series). Moreover, the binding signal with SIX6 [7] was 9.01 upbm affinity estimate (log intensity, higher = more binding, comparable within an allelic series); in the assay with SIX6 [8], 9.1 upbm affinity estimate (log intensity, higher = more binding, comparable within an allelic series); with SIX6 [9] it was 9.26 upbm affinity estimate (log intensity, higher = more binding, comparable within an allelic series); with SIX6 [10], 9.1 upbm affinity estimate (log intensity, higher = more binding, comparable within an allelic series); with SIX6 [11] it was 9.05 upbm affinity estimate (log intensity, higher = more binding, comparable within an allelic series); with SIX6 [12], 9.09 upbm affinity estimate (log intensity, higher = more binding, comparable within an allelic series). Besides, in the assay with SIX6 [13], the binding signal was 9.09 upbm affinity estimate (log intensity, higher = more binding, comparable within an allelic series).

On to CCCTCTGC, for which the binding signal with SIX6 [1] was 8.98 upbm affinity estimate (log intensity, higher = more binding, comparable within an allelic series); with SIX6 [2], 8.83 upbm affinity estimate (log intensity, higher = more binding, comparable within an allelic series); with SIX6 [3], 9.02 upbm affinity estimate (log intensity, higher = more binding, comparable within an allelic series); with SIX6 [4], 8.85 upbm affinity estimate (log intensity, higher = more binding, comparable within an allelic series); in the assay with SIX6 [5] it was 8.95 upbm affinity estimate (log intensity, higher = more binding, comparable within an allelic series); with SIX6 [6], 9.06 upbm affinity estimate (log intensity, higher = more binding, comparable within an allelic series). For the same sequence, the binding signal with SIX6 [7] was 8.9 upbm affinity estimate (log intensity, higher = more binding, comparable within an allelic series); with SIX6 [8], 9.1 upbm affinity estimate (log intensity, higher = more binding, comparable within an allelic series); in the assay with SIX6 [9], 9.06 upbm affinity estimate (log intensity, higher = more binding, comparable within an allelic series); with SIX6 [10], 9.06 upbm affinity estimate (log intensity, higher = more binding, comparable within an allelic series); in the assay with SIX6 [11], 8.95 upbm affinity estimate (log intensity, higher = more binding, comparable within an allelic series); with SIX6 [12], 9.05 upbm affinity estimate (log intensity, higher = more binding, comparable within an allelic series). For the same sequence, in the assay with SIX6 [13], the binding signal is 8.97 upbm affinity estimate (log intensity, higher = more binding, comparable within an allelic series).

In the case of ACGATAGT, the binding signal in the assay with SIX6 [1] was 10.4 upbm affinity estimate (log intensity, higher = more binding, comparable within an allelic series); with SIX6 [2], 10 upbm affinity estimate (log intensity, higher = more binding, comparable within an allelic series); in the assay with SIX6 [3], 10.4 upbm affinity estimate (log intensity, higher = more binding, comparable within an allelic series); with SIX6 [4], 9.75 upbm affinity estimate (log intensity, higher = more binding, comparable within an allelic series); with SIX6 [7] it was 10 upbm affinity estimate (log intensity, higher = more binding, comparable within an allelic series); in the assay with SIX6 [8] it was 10.5 upbm affinity estimate (log intensity, higher = more binding, comparable within an allelic series). Also, the binding signal is 10.6 upbm affinity estimate (log intensity, higher = more binding, comparable within an allelic series) with SIX6 [9]; 10.4 upbm affinity estimate (log intensity, higher = more binding, comparable within an allelic series) with SIX6 [10]; 10.3 upbm affinity estimate (log intensity, higher = more binding, comparable within an allelic series) with SIX6 [11]; 10.4 upbm affinity estimate (log intensity, higher = more binding, comparable within an allelic series) with SIX6 [12]; 10.3 upbm affinity estimate (log intensity, higher = more binding, comparable within an allelic series) in the assay with SIX6 [13].

On to ACGATATC, for which the binding signal with SIX6 [1] was 11.1 upbm affinity estimate (log intensity, higher = more binding, comparable within an allelic series); with SIX6 [2], 10.2 upbm affinity estimate (log intensity, higher = more binding, comparable within an allelic series); in the assay with SIX6 [3], 11.1 upbm affinity estimate (log intensity, higher = more binding, comparable within an allelic series); with SIX6 [4] it was 9.76 upbm affinity estimate (log intensity, higher = more binding, comparable within an allelic series); with SIX6 [5] it was 10.6 upbm affinity estimate (log intensity, higher = more binding, comparable within an allelic series); with SIX6 [6] it was 11 upbm affinity estimate (log intensity, higher = more binding, comparable within an allelic series). Also, the binding signal in the assay with SIX6 [7] was 10.3 upbm affinity estimate (log intensity, higher = more binding, comparable within an allelic series); in the assay with SIX6 [8], 11.3 upbm affinity estimate (log intensity, higher = more binding, comparable within an allelic series); with SIX6 [9], 11.2 upbm affinity estimate (log intensity, higher = more binding, comparable within an allelic series); in the assay with SIX6 [10], 11 upbm affinity estimate (log intensity, higher = more binding, comparable within an allelic series); with SIX6 [11], 10.9 upbm affinity estimate (log intensity, higher = more binding, comparable within an allelic series); with SIX6 [12], 10.9 upbm affinity estimate (log intensity, higher = more binding, comparable within an allelic series). Also, in the assay with SIX6 [13], the binding signal was 10.8 upbm affinity estimate (log intensity, higher = more binding, comparable within an allelic series).

Turning to ATTATACC, the binding signal with SIX6 [1] is 10.8 upbm affinity estimate (log intensity, higher = more binding, comparable within an allelic series); with SIX6 [2] it was 10.3 upbm affinity estimate (log intensity, higher = more binding, comparable within an allelic series); with SIX6 [3], 10.7 upbm affinity estimate (log intensity, higher = more binding, comparable within an allelic series); in the assay with SIX6 [4], 10.1 upbm affinity estimate (log intensity, higher = more binding, comparable within an allelic series); with SIX6 [5], 10.5 upbm affinity estimate (log intensity, higher = more binding, comparable within an allelic series); in the assay with SIX6 [6], 10.8 upbm affinity estimate (log intensity, higher = more binding, comparable within an allelic series). Also, the binding signal is 10.3 upbm affinity estimate (log intensity, higher = more binding, comparable within an allelic series) in the assay with SIX6 [7]; 10.8 upbm affinity estimate (log intensity, higher = more binding, comparable within an allelic series) with SIX6 [8]; 10.8 upbm affinity estimate (log intensity, higher = more binding, comparable within an allelic series) in the assay with SIX6 [9]; 10.7 upbm affinity estimate (log intensity, higher = more binding, comparable within an allelic series) with SIX6 [10]; 10.5 upbm affinity estimate (log intensity, higher = more binding, comparable within an allelic series) with SIX6 [11]; 10.7 upbm affinity estimate (log intensity, higher = more binding, comparable within an allelic series) with SIX6 [12]. Also, the binding signal with SIX6 [13] was 10.6 upbm affinity estimate (log intensity, higher = more binding, comparable within an allelic series).
